Reference: PubChem BioAssay (EPA / NIEHS)
“And” between values parts separate entries of the source, which are not always exact repeats. Equal entries are not always repeated. A structure can be active in one record and inactive in another. The source made the active and inactive calls. The calls were made as follows: active = hit-call score of the fitted dose curve at least 0.9, where 1 is the maximum; inactive = score below 0.9.

What was measured:
[1] = read-out: Intercellular Adhesion Molecule 1 (ICAM1), ICAM1 (gene 3383); assay: BSK_BE3C_ICAM1: BioMAP Diversity Plus: BE3C Assay for Intercellular Adhesion Molecule 1 (ICAM1) Biomarker Activity (AID 2284278); settings: primary human bronchial epithelial cells;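 also: cell-surface ICAM-1 protein level quantified by ELISA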
Procedure, shortened: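 Primary human bronchial epithelial cells in BE3C system, 24 h after chemical dosing; cell-surface ICAM-1 measured by ELISA relative to DMSO. Parallel SRB staining (0.1% SRB after 10% TCA fixation, read at 560 nm) assessed cytotoxicity.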

[2] = read-out: Interferon-inducible T-cell alpha chemoattractant (ITAC), CXCL11 (gene 6373); assay: BSK_BE3C_ITAC: BioMAP Diversity Plus: BE3C Assay for Interferon-inducible T-cell alpha chemoattractant (ITAC) Biomarker Activity (AID 2284279); settings: primary human bronchial epithelial cells
Procedure, shortened: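 BE3C cells (human primary bronchial epithelium), 24 h compound exposure, I-TAC by ELISA, DMSO = negative control/baseline, positive fitting direction.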

[3] = read-out: Interleukin-8 (IL8), CXCL8 (gene 3576); assay: BSK_BE3C_IL8: BioMAP Diversity Plus: BE3C Assay for Interleukin-8 (IL8) Biomarker Activity (AID 2284280); settings: primary human bronchial epithelial cells
Procedure, shortened: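 Primary human bronchial epithelial cells (BE3C system) exposed 24 h; IL-8 measured by ELISA and fitted in positive direction versus DMSO. Overt cytotoxicity assessed by SRB total-protein staining in parallel cultures.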

KRT18 (gene 3875) = assay: BSK_BE3C_Keratin818: BioMAP Diversity Plus: BE3C Assay for Keratin 818 Biomarker Activity (AID 2284282); settings: primary human bronchial epithelial cells
Procedure, shortened: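 Primary human bronchial epithelial cells treated 24 h; Keratin 8/18 quantified by ELISA, fit relative to DMSO. Cytotoxicity tracked in parallel cultures by sulforhodamine B total-protein staining.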

[4] = read-out: Matrix Metallopeptidase 9 (MMP9), MMP9 (gene 4318); assay: BSK_BE3C_MMP9: BioMAP Diversity Plus: BE3C Assay for Matrix Metallopeptidase 9 (MMP9) Biomarker Activity (AID 2284283); settings: primary human bronchial epithelial cells
Procedure, shortened: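 Human primary bronchial epithelial cells in the BE3C system were dosed with compound for 24 h. MMP-9 was measured by ELISA, and the positive-direction response was fitted relative to DMSO as baseline. Parallel SRB staining gauged cytotoxicity.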

[5] = read-out: Plasminogen activator inhibitor-1 (PAI1), SERPINE1 (gene 5054); assay: BSK_CASM3C_PAI1: BioMAP Diversity Plus: CASM3C Assay for Plasminogen activator inhibitor-1 (PAI1) Biomarker Activity (AID 2284284); settings: primary human coronary artery smooth muscle cells;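 also: PAI-1 protein level measured by ELISA 24 h after dosing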
[6] = read-out: Monocyte Chemoattractant Protein-1 (MCP1), CCL2 (gene 6347); assay: BSK_hDFCGF_MCP1: BioMAP Diversity Plus: hDFCGF Assay for Monocyte Chemoattractant Protein-1 (MCP1) Biomarker Activity (AID 2284285); settings: primary human foreskin fibroblasts
Procedure, shortened: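 Human foreskin fibroblasts (hDFCGF system) were exposed to compound and secreted MCP-1 was measured by ELISA after 24 hours. Activity was fitted relative to DMSO. Cytotoxicity was checked by SRB total-protein staining in parallel cultures.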

[7] = read-out: Intercellular Adhesion Molecule 1 (ICAM1), ICAM1 (gene 3383); assay: BSK_hDFCGF_ICAM1: BioMAP Diversity Plus: hDFCGF Assay for Intercellular Adhesion Molecule 1 (ICAM1) Biomarker Activity (AID 2284287); settings: primary human foreskin fibroblasts
Procedure, shortened: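 Primary human foreskin fibroblasts (hDFCGF system) dosed with chemical; ICAM-1 quantified by ELISA at 24 h relative to DMSO. Parallel SRB total-protein staining to assess overt cytotoxicity.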

[8] = read-out: TIMP metallopeptidase inhibitor 2 (TIMP2), TIMP2 (gene 7077); assay: BSK_hDFCGF_TIMP2: BioMAP Diversity Plus: hDFCGF Assay for TIMP metallopeptidase inhibitor 2 (TIMP2) Biomarker Activity (AID 2284289); settings: primary human foreskin fibroblasts
Procedure, shortened: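 Primary human foreskin fibroblasts in the hDFCGF system, dosed for 24 h; TIMP-2 level measured by ELISA, fitted in the positive direction against DMSO; cytotoxicity checked in parallel by sulforhodamine B total protein staining.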

[9] = read-out: Thrombomodulin, THBD (gene 7056); assay: BSK_LPS_Thrombomodulin: BioMAP Diversity Plus: LPS Assay for Thrombomodulin Biomarker Activity (AID 2284296); settings: primary human HUVEC with PBMC
Procedure, shortened: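 Human umbilical vein endothelial cells co-cultured with PBMC and stimulated with LPS; cell-surface thrombomodulin measured by ELISA 24 hours after compound. Gain or loss versus DMSO; cytotoxicity checked by SRB staining in parallel cultures.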

[10] = read-out: Vascular cell adhesion molecule 1 (VCAM1), VCAM1 (gene 7412); assay: BSK_IMphg_VCAM1: BioMAP Diversity Plus: IMphg Assay for Vascular cell adhesion molecule 1 (VCAM1) Biomarker Activity (AID 2284286); settings: primary human endothelial cells with macrophages
Procedure, shortened: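 Human venular endothelial cells co-cultured with macrophages; VCAM-1 quantified by ELISA 24 h after dosing, fitted in the positive direction against DMSO. Cytotoxicity was checked in parallel cultures by SRB total-protein staining (0.1% SRB after 10% TCA fixation, 560 nm).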

CD40, CD40 (gene 958) = assay: BSK_IMphg_CD40: BioMAP Diversity Plus: IMphg Assay for CD40 Biomarker Activity (AID 2284288); settings: primary human endothelial cells with macrophages
Procedure, shortened: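 Venular endothelial cells co-cultured with macrophages (human primary), CD40 measured by ELISA 24 h after dosing. Positive-direction fit vs DMSO baseline; cytotoxicity tracked by SRB total-protein staining in parallel cultures.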

[11] = read-out: Interleukin-1 alpha (IL1a), IL1A (gene 3552); assay: BSK_IMphg_IL1a: BioMAP Diversity Plus: IMphg Assay for Interleukin-1 alpha (IL1a) Biomarker Activity (AID 2284290); settings: primary human endothelial cells with macrophages
Procedure, shortened: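 Human venular endothelial cells co-cultured with macrophages, IMphg system. IL-1α is measured by ELISA 24 h after dosing and fitted in the positive direction against DMSO. Cytotoxicity is assessed by SRB staining of parallel cultures.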

[12] = read-out: E-selectin (Homo sapiens) (UniProt P16581); assay: BSK_IMphg_ESelectin: BioMAP Diversity Plus: IMphg Assay for Eselectin Biomarker Activity (AID 2284291); settings: primary human endothelial cells with macrophages
Procedure, shortened: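 Human venular endothelial cell–macrophage co-culture, E-selectin measured by ELISA 24 h after chemical dosing. Signal fitted in the positive direction against DMSO as negative control and baseline.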

[13] = BSK_IMphg_SRB: Viability Assessment in the BioMAP Diversity Plus: IMphg Assay (AID 2284292); settings: primary human endothelial cells with macrophages;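 also: measured one day after compound addition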
Procedure, shortened: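 Human venular endothelial cells with macrophages, 24 h after chemical dosing; total protein by 0.1% SRB staining after 10% TCA fixation, read at 560 nm. Positive-direction fitting versus DMSO baseline.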

[14] = read-out: Macrophage colony-stimulating factor (MCSF), CSF1 (gene 1435); assay: BSK_IMphg_MCSF: BioMAP Diversity Plus: IMphg Assay for Macrophage colony-stimulating factor (MCSF) Biomarker Activity (AID 2284293); settings: primary human endothelial cells with macrophages
Procedure, shortened: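 Co-culture of human venular endothelial cells and macrophages, 24 hours of chemical exposure. M-CSF quantified by ELISA, with parallel SRB total-protein staining for cytotoxicity; activity fitted relative to DMSO.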

[15] = read-out: Interleukin-10 (IL10), IL10 (gene 3586); assay: BSK_IMphg_IL10: BioMAP Diversity Plus: IMphg Assay for Interleukin-10 (IL10) Biomarker Activity (AID 2284294); settings: primary human endothelial cells with macrophages
Procedure, shortened: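 Human venular endothelial cells cocultured with macrophages, dosed 24 h; IL-10 measured by ELISA, activity relative to DMSO. Cytotoxicity assessed in parallel cultures by sulforhodamine B total-protein staining.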

[16] = BSK_IMphg_SRB.Mphg: Macrophage Viability Assessment in the BioMAP Diversity Plus: IMphg Assay (AID 2284295); settings: primary human endothelial cells with macrophages
Procedure, shortened: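 Venular endothelial cells co-cultured with macrophages, read 24 h after dosing. Total protein measured by 0.1% SRB staining after 10% TCA fixation, absorbance at 560 nm. Fitted in positive direction against DMSO baseline.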

[17] = IUF_NPC2c_oligodendrocyte_migration_120hr: Leibniz Research Institute for Environmental Medicine (IUF) 120-hour Neural Progenitor Cell Migration Assay for Oligodendrocyte Migration (NPC2c) (AID 2284297);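 also: O4-positive oligodendrocyte migration distance divided by radial glia migration distance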
Procedure, shortened: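 Human fetal cortex-derived neural progenitor spheres (0.3 mm) were plated on poly-D-lysine/laminin in N2 differentiation medium and exposed to 7 concentrations for 120 h, with half-medium renewal at day 3. Oligodendrocyte migration distance was normalized to radial glia migration, relative to DMSO.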

[18] = IUF_NPC2a_radial_glia_migration_120hr: Leibniz Research Institute for Environmental Medicine (IUF) 120-hour Neural Progenitor Cell Migration Assay for Radial Glia Migration (NPC2a) (AID 2284298)
Procedure, shortened: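 Single 0.3 mm primary human fetal-cortex (GW 16-19) NPC spheres were plated on poly-D-lysine/laminin in N2 differentiation medium and exposed from day 0 for 120 h, half-medium refreshed day 3. Migration distance came from Hoechst nuclei-density imaging, relative to DMSO.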

Sequence of E-selectin (Homo sapiens) (P16581 whole entry, looked up): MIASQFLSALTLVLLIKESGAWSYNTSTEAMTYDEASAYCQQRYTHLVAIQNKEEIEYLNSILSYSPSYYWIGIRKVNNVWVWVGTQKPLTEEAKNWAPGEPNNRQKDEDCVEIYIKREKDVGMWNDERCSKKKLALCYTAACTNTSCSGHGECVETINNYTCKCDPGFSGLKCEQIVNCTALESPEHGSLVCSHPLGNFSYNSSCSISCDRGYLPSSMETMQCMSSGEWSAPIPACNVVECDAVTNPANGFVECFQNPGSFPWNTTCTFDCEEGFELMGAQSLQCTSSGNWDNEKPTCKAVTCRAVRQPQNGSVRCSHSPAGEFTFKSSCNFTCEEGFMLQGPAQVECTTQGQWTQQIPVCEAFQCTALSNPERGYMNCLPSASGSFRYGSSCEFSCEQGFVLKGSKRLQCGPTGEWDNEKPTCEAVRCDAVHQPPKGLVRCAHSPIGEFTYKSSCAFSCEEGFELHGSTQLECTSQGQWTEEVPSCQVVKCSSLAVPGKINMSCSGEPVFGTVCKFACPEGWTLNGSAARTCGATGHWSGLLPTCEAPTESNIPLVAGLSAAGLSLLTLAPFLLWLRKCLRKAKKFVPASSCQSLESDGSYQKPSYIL

With `CC(=O)c1ccc(C)cc1` the outcome [1] was “inactive”, the outcome [2] was “inactive” and the outcome [3] was “inactive”. The outcome (KRT18 (gene 3875)) was “inactive”, the outcome [4] was “inactive” and the outcome [5] was “inactive”. For the same molecule, the outcome [6] was “inactive”, the outcome [7] was “inactive” and the outcome [8] was “inactive”. For the same molecule, the outcome [9] was “inactive”.
In the case of `O=S(=O)(O)C(F)(F)C(F)(F)OC(F)(F)C(F)(F)F`, the outcome [1] is reported as “inactive”, the outcome [2] is reported as “inactive” and the outcome [3] is reported as “inactive”. For the same molecule, the outcome (KRT18 (gene 3875)) was “inactive”, the outcome [4] was “inactive” and the outcome [5] was “inactive”. The outcome [6] was “inactive”, the outcome [10] was “inactive” and the outcome [7] was “inactive”. The outcome (CD40, CD40 (gene 958)) was “inactive”, the outcome [8] was “inactive” and the outcome [11] was “inactive”. For the same molecule, the outcome [12] was “inactive”, the outcome [13] was “inactive” and the outcome [14] was “inactive”. For the same molecule, the AC50 [15] was 47.8 µM (active) and 44.1 µM (active), the outcome [16] was “inactive” and the outcome [9] was “inactive”.
With `CCCCN(CCO)CCO` the outcome [1] was “inactive”, the outcome [2] was “inactive” and the outcome [3] was “inactive”. The outcome (KRT18 (gene 3875)) was “inactive”, the outcome [4] was “inactive” and the outcome [5] was “inactive”. The outcome [6] was “inactive”, the outcome [7] was “inactive” and the AC50 [8] was 4.34 µM (active). For the same molecule, the outcome [8] was “inactive” and the outcome [9] was “inactive”.
In the case of `CCCCC(CC)COC(=O)COc1ccc(Cl)cc1C` (stereo unspecified), the outcome [17] is reported as “inactive” and the outcome [18] is reported as “inactive”.
With `CC(C)Cc1ccc(C(C)C(=O)O)cc1` (stereo unspecified) the outcome [17] was “inactive” and the outcome [18] was “inactive”.
With `C=C(C)C(=O)OCCC(F)(F)C(F)(F)C(F)(F)C(F)(F)C(F)(F)C(F)(F)C(F)(F)C(F)(F)F` the outcome [1] was “inactive”, the outcome [2] was “inactive” and the outcome [3] was “inactive”. For the same molecule, the outcome (KRT18 (gene 3875)) was “inactive”, the outcome [4] was “inactive” and the outcome [5] was “inactive”. The outcome [6] was “inactive”, the outcome [10] was “inactive” and the outcome [7] was “inactive”. For the same molecule, the AC50 (CD40, CD40 (gene 958)) was 2.53 µM (active), the outcome (CD40, CD40 (gene 958)) was “inactive” and the outcome [8] was “inactive”. For the same molecule, the outcome [11] was “inactive”, the outcome [12] was “inactive” and the outcome [13] was “inactive”. For the same molecule, the outcome [14] was “inactive”, the outcome [15] was “inactive” and the outcome [16] was “inactive”. For the same molecule, the outcome [9] was “inactive”.
In the case of `OCC(F)(OC(F)(F)C(F)(OC(F)(F)C(F)(F)C(F)(F)F)C(F)(F)F)C(F)(F)F` (stereo unspecified), the outcome [1] is reported as “inactive”, the AC50 [2] is reported as 5.2 µM (active) and the outcome [2] is reported as “inactive”. For the same molecule, the outcome [3] was “inactive”, the outcome (KRT18 (gene 3875)) was “inactive” and the outcome [4] was “inactive”. For the same molecule, the outcome [5] was “inactive”, the AC50 [6] was 4.79 µM (active) and 2.83 µM (active) and the outcome [10] was “inactive”. The AC50 [7] was 5.06 µM (active) and 2.52 µM (active), the outcome (CD40, CD40 (gene 958)) was “inactive” and the AC50 [8] was 2.07 µM (active) and 198 nM (active). The outcome [11] was “inactive”, the AC50 [12] was 5.64 µM (active) and 3.5 µM (active) and the AC50 [13] was 6.17 µM (active). For the same molecule, the outcome [13] was “inactive”, the outcome [14] was “inactive” and the AC50 [15] was 3.33 µM (active). For the same molecule, the outcome [15] was “inactive”, the AC50 [16] was 4.31 µM (active) and the outcome [16] was “inactive”. For the same molecule, the outcome [9] was “inactive”.
In the case of `N[C@@H](CCC(=O)O)C(=O)O`, the outcome [17] is reported as “inactive” and the outcome [18] is reported as “inactive”.
With `CC(C)CCCC(C)(C)O` the outcome [1] was “inactive”, the outcome [2] was “inactive” and the outcome [3] was “inactive”. The outcome (KRT18 (gene 3875)) was “inactive”, the outcome [4] was “inactive” and the outcome [5] was “inactive”. The outcome [6] was “inactive”, the outcome [7] was “inactive” and the outcome [8] was “inactive”. For the same molecule, the outcome [9] was “inactive”.
